Only a selection was taken, and hits are over-represented in it overall.
GIRK2 act – GIRK2 channel activators by thallium flux; HEK293 GIRK2/NPY4 cells, thallium flux fluorescence; activation (% efficacy), % for hits at 37.5 µM; 34,000 tested, under 10 active; AID 1259324;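 active = primary screen hit, no activity in plain HEK293 cells, and in GIRK2-only cells above 5% efficacy rising with concentration; inactive = the rest, including fluorescent compounds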;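 also: efficacy is normalized control-subtracted fluorescence 15 s after thallium addition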
Target sequence (P48051 whole entry, looked up): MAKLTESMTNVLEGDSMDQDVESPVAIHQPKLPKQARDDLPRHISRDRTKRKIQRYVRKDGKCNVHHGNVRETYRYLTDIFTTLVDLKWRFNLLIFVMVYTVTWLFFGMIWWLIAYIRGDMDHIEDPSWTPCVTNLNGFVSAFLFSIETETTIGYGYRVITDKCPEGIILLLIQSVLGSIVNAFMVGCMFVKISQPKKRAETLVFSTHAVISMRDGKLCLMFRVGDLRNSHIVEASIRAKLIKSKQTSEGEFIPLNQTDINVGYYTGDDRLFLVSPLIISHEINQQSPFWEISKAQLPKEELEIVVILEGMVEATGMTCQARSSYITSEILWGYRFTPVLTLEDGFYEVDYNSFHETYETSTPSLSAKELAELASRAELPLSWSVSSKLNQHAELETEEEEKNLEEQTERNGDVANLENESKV
GluA2 TARP mod – GluA2-stargazin AMPA receptor complex modulation; calls only at 30 µM; 3.5% of 40,000 active; O88602+P19491; HEK293 GluA2+stargazin, membrane potential dye (FDSS), glutamate EC50; hits were called plate by plate, in both directions;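 active = any of four per-well response measures lying three or more SD from its plate-wide compound average, in either direction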
Calls only; – = inactive; · = not tested or not shown; + = active, no number.

SMILES	GIRK2 act	GluA2 TARP mod
O=C(CCS(=O)(=O)c1ccc(Cl)cc1)Nc1nnc(-c2ccccn2)o1	–	+
COc1ccc(-c2nnc(NC(=O)Cc3ccc(C)cc3)o2)c(OC)c1	–	–
Cc1ccc([N+](=O)[O-])cc1NC(=O)C(=O)NCCN(C)C	·	–
CC(=O)c1ccc(NC(=O)Cn2c(=O)n(Cc3ccccc3)c(=O)c3nscc32)cc1	–	+
COc1ccc(-c2cc(CC(=O)NCCN3CCOCC3)no2)cc1	–	·
COc1cccc(NC(=O)c2ccc(=O)n(Cc3cccc([N+](=O)[O-])c3)c2)c1	–	–
Fc1cccc(Nc2nc(N3CCCCC3)c3[nH]cnc3n2)c1	–	–
O=C(Nc1cccnc1)c1ccc(S(=O)(=O)NC2CCCC2)cc1	–	–
C=C1C2(C(=O)Nc3cccc(C)c3C)CCC(C2)C1(C)C (stereo not given)	·	–
COC1CCN(S(=O)(=O)c2ccc(F)cc2F)CC1	–	–
CNC(=O)Cc1csc(NC(=O)c2csc(Nc3ccccc3)n2)n1	–	·
COCC(=O)N1CCCc2ccc(NC(=O)CCSc3ccccc3)cc21	–	+
COc1ccc(-c2cc(OCC(=O)Nc3ccc(OC)cc3OC)c3ccccc3n2)cc1	–	–
CC1(C)NC(=O)N(CC(O)COc2ccc(I)cc2)C1=O (stereo not given)	·	–
COc1ccc(NC(=O)Cc2coc3ccc4ccccc4c23)cc1	·	–
CCc1nc2ccccc2n1Cc1ccccc1OC	–	–
COc1ccc(NC(=O)CSc2nnc(-c3ccc(=O)n(C)c3)n2C)cc1	–	–
CN(C)S(=O)(=O)c1ccc(C(=O)Nc2nnc(-c3ccc(Br)s3)o2)cc1	–	–
Cn1c(=O)[nH]c(=O)c2c1nc(N1CCN(CC(N)=O)CC1)n2C/C=C/c1ccccc1	·	–
COc1ccc(F)cc1S(=O)(=O)N1CCCCCC1	·	–
CCS(=O)(=O)N1CCN(c2ccc(Nc3cccc(C)n3)nn2)CC1	–	+
CCOc1ccc(-c2noc(CCn3c(=O)[nH]c4ccccc4c3=O)n2)cc1	–	·
COc1ccc(N2CCCn3c2nc2c3c(=O)n(CC(N)=O)c(=O)n2C)c(OC)c1	·	–
COc1ccc(C(=O)Nc2nnc(-c3ccc(OC)c(OC)c3)o2)cc1OC	–	+
COc1ccc(C(=O)Nc2ccc3c(c2)CCCN3C(=O)C2CC2)cc1OC	·	–
SMILES	GIRK2 act	GluA2 TARP mod
Cc1cc(C)c(S(=O)(=O)n2nc(C)c(C)c2C)c(C)c1	·	+
COC(=O)C1=C(C)NC(=O)NC1c1ccc(OC(F)F)c(OC)c1 (stereo not given)	·	–
Cc1c(NC(=S)NC(=O)c2ccccc2Cl)c(=O)n(-c2ccccc2)n1C	–	–
Cc1ccc(C)c(N2CCN(C(=O)c3ccc(Cn4c(=O)[nH]c5ccccc5c4=O)cc3)CC2)c1	–	+
Cc1cccc(Nc2ccc(N3CCN(S(=O)(=O)N(C)C)CC3)nn2)n1	–	+
Cc1ccc2nc(-c3ccc(NC(=O)Cc4ccc(S(C)(=O)=O)cc4)cc3)sc2c1	·	–
COC(=O)Cn1c(-c2ccccc2)cn2c3c(=O)n(C)c(=O)n(C)c3nc12	–	+
O=S(=O)(c1cccc(Cl)c1)N1CCN(c2ccc3nnc(-c4ccco4)n3n2)CC1	–	–
Cc1c(C)n2c3c(=O)n(CC(N)=O)c(=O)n(C)c3nc2n1CCCn1ccnc1	–	+
CCCOc1ccc(S(=O)(=O)NCC2CCN(C3CCCC3)CC2)cc1	–	+
O=C(CCc1csc(NC(=O)c2ccc[nH]c2=O)n1)NCc1ccc(F)cc1	–	+
O=C(CN1C(=O)S/C(=C\c2ccccc2)C1=O)NCCN1C(=O)CSC1=O	–	–
Cc1cc(-c2nnc(NC(=O)c3cc4ccccc4o3)o2)nn1C	–	–
COc1ccc(S(=O)(=O)N2CCN(c3ccc(Nc4cccc(C)n4)nn3)CC2)cc1Cl	–	+
CCN(C(=O)C1CCN(c2ccc(-c3ccccc3OC)nn2)CC1)C1CCCCC1	–	+
O=C(Nc1cc(-c2ccco2)nn1-c1nc2c(c(=O)[nH]1)CCC2)C1CC1	–	+
COC(=O)COc1ccc2c(c1)O/C(=C\c1cccs1)C2=O	·	+
COCCn1c(=O)c2c(nc3n(-c4ccc(C)cc4)c(C)c(C)n23)n(C)c1=O	·	–
COc1ccc(SCC(=O)Nc2sc3c(c2C#N)CCCCC3)cc1	·	–
CSc1cccc(NC(=O)NCCNc2nc(C)cc(N(C)C)n2)c1	–	–
O=C(COc1cccc2c1CCN(Cc1ccccc1)C2=O)NC1CCCCC1	·	–
CCC(=O)Nc1ccc2c(c1)CC(=O)N2C	·	–
COc1ccc(NS(=O)(=O)c2ccc3c(c2)CCCC3)cc1N1CCCCC1=O	–	–
CCc1ccccc1NC(=O)CN(c1ccc(C)cc1)S(=O)(=O)c1ccsc1C(=O)OC	–	+
CCCn1c(C2CC(=O)N(CCc3ccccc3)C2)nc2ccccc21 (stereo not given)	·	+
SMILES	GIRK2 act	GluA2 TARP mod
O=C(CCc1csc(NC(=O)c2ccc[nH]c2=O)n1)NCc1ccc2c(c1)OCO2	–	–
COCCNC(=O)Cn1nc2c(c1NC(=O)c1cc3ccccc3o1)CSC2	–	–
O=C(NCCOc1ccc(F)cc1)c1ccccc1Cl	–	–
Cc1c(C)n2c3c(=O)n(CC(=O)OCc4ccccc4)c(=O)n(C)c3nc2n1C(C)C	–	–
CCn1c(=O)c(C(=O)NCCc2cccc(OC)c2)cc2cccnc21	–	–
Cc1ccc(Oc2ccc(NC(=O)C(C)C)cc2)nn1	–	–
CCc1ccc2nc(N(CCN3CCOCC3)C(=O)C3COc4ccccc4O3)sc2c1 (stereo not given)	·	–
COC(=O)C1=C(CS(=O)(=O)c2ccc(C(C)(C)C)cc2)NC(=O)NC1c1ccccc1Cl (stereo not given)	·	–
O=C(NCc1ccc(Cl)cc1)NCC1(O)CCCC1	–	–
CC(C)(C)c1ccc(S(=O)(=O)c2cc3cc(F)cc(F)c3oc2=O)cc1	·	–
C=CCN1CC(c2nc3ccccc3n2C(C)c2ccccc2)CC1=O (stereo not given)	·	+
CN(C)S(=O)(=O)N1CCN(c2ccc(Nc3ccncc3)nn2)CC1	–	–
COC(=O)CSc1nc(-c2ccc(F)cc2)cc(C(F)(F)F)n1	·	+
COc1cccc2sc(NC(=O)c3ccc(S(=O)(=O)N(C)C4CCCC4)cc3)nc12	–	+
CSc1ccccc1C(=O)N(C(=O)N1CCCCC1)c1ccc(Cl)cc1	·	–
CCc1ccc2nc(N(Cc3ccccn3)C(=O)Cc3ccc(S(=O)(=O)CC)cc3)sc2c1	·	–
COc1ccccc1-c1ccc(N2CCC(C(=O)N3CCN(c4ccccc4OC)CC3)CC2)nn1	–	–
COc1ccc(S(=O)(=O)N2CCN(c3ccc(Nc4ccccn4)nn3)CC2)cc1	–	–
COc1cccc2cc(C(=O)Nc3nnc(-c4cc(C)n(C)n4)o3)oc12	–	+
Cn1nc(-c2cccc(NC(=O)c3ccc4c(c3)OCO4)c2)ccc1=O	–	–
COc1ccc(CNC(=O)Nc2cc(-c3ccsc3)ccc2NC(C)=O)cc1OC	–	·
Cc1cccc2sc(NC(=O)c3ccc(=O)n(Cc4ccc(Cl)cc4)c3)nc12	–	–
Cc1ccccc1Cn1cc(C(=O)Nc2cccc([N+](=O)[O-])c2)ccc1=O	–	–
COc1ccc(CNC(=O)C(=O)NCC2OCCCN2S(=O)(=O)c2ccc(C)cc2)cc1 (stereo not given)	·	–

Assay outcomes deposited in PubChem BioAssay by several laboratories.
